In PubChem BioAssay AID1159580 (chemical genetic matrix, 2015):
The campaign covered roughly 5,500 compounds. About 2,000 (36%) were called active. Not shown: some 18% with an inconclusive outcome. Cut-off read from the data, not from the text of the source: active = normalized growth mostly below about 0.91 (no sharp cut-off); inconclusive = no clear call, values can overlap the other calls; inactive = mostly above about 0.92. The list shows a part of the results.

Test: chemical genetic growth profiling, strain panel (AID 1159580);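 note: tested at 20 µM; growth read once vehicle control cultures reached saturation at 30 °C; 1 = growth at the plate median or of vehicle wells; lower values mean less growth of the strain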
Settings: growth OD

Measured: normalized growth

CC(=O)O[C@@H]1CC2C(C)(C)C(=O)C=C[C@]2(C)C2CC[C@@]3(C)[C@H](c4ccoc4)OC(=O)[C@H]4O[C@]43[C@@]21C (stereo partly drawn)
inactive: S. cerevisiae deletion strains, locus YJR066W, strain TOR1, hits give low values 0.932 | S. cerevisiae deletion strains, locus YKL009W, strain mrt4, hits give low values 1.07 | S. cerevisiae deletion strains, locus YKL068W, hits give low values 1 | S. cerevisiae deletion strains, locus YKL085W, strain MDH1 (second series), hits give low values 1.03 | S. cerevisiae deletion strains, locus YKL085W, strain MDH1, hits give low values 1.03 | S. cerevisiae deletion strains, locus YKL160W, strain elf1, hits give low values 1.02 | S. cerevisiae deletion strains, locus YKR001C, strain vps1, hits give low values 0.975 | S. cerevisiae deletion strains, locus YKR026C, strain gcn3, hits give low values 0.985 | S. cerevisiae deletion strains, locus YKR091W, strain srl3, hits give low values 1 | S. cerevisiae deletion strains, locus YLL001W, strain dnm1, hits give low values 0.972 | S. cerevisiae deletion strains, locus YLL026W, hits give low values 1.01 | S. cerevisiae deletion strains, locus YLL041C, strain sdh2, hits give low values 0.992 | S. cerevisiae deletion strains, locus YLR027C, strain aat2, hits give low values 1.02 | S. cerevisiae deletion strains, locus YLR039C, strain RIC1, hits give low values 0.877 | S. cerevisiae deletion strains, locus YLR058C, strain SHM2, hits give low values 1 | S. cerevisiae deletion strains, locus YLR102C, strain apc9, hits give low values 0.993 | S. cerevisiae deletion strains, locus YLR113W, strain HOG1, hits give low values 0.987 | S. cerevisiae deletion strains, locus YLR221C, strain rsa3, hits give low values 0.989 | S. cerevisiae deletion strains, locus YLR258W, strain gsy2, hits give low values 1.01 | S. cerevisiae deletion strains, locus YLR262C, strain YPT6 (second series), hits give low values 0.927 | S. cerevisiae deletion strains, locus YLR262C, strain YPT6, hits give low values 0.962 | S. cerevisiae deletion strains, locus YLR268W, strain sec22, hits give low values 1 | S. cerevisiae deletion strains, locus YLR320W, strain mms22, hits give low values 0.954 | S. cerevisiae deletion strains, locus YLR330W, strain CHS5, hits give low values 1.01 | S. cerevisiae deletion strains, locus YLR342W, strain FKS1 (second series), hits give low values 0.966 | S. cerevisiae deletion strains, locus YLR342W, strain FKS1, hits give low values 1.01 | S. cerevisiae deletion strains, locus YLR357W, strain rsc2, hits give low values 1.12 | S. cerevisiae deletion strains, locus YLR370C, strain arc18, hits give low values 1 | S. cerevisiae deletion strains, locus YLR371W, strain rom2, hits give low values 0.989 | S. cerevisiae deletion strains, locus YLR384C, strain iki3, hits give low values 1.02 | S. cerevisiae deletion strains, locus YLR418C, strain cdc73, hits give low values 1.04 | S. cerevisiae deletion strains, locus YML016C, strain PPZ1, hits give low values 0.999 | S. cerevisiae deletion strains, locus YML032C, strain rad52, hits give low values 0.993 | S. cerevisiae deletion strains, locus YML120C, strain ndi1, hits give low values 0.965 | S. cerevisiae deletion strains, locus YML124C, strain tub3, hits give low values 0.979 | S. cerevisiae deletion strains, locus YMR058W, strain fet3, hits give low values 0.983 | S. cerevisiae deletion strains, locus YMR078C, strain ctf18, hits give low values 0.983 | S. cerevisiae deletion strains, locus YMR125W, strain sto1, hits give low values 1.07 | S. cerevisiae deletion strains, locus YMR129W, hits give low values 1 | S. cerevisiae deletion strains, locus YMR205C, strain PFK2, hits give low values 0.981 | S. cerevisiae deletion strains, locus YMR223W, strain ubp8, hits give low values 1 | S. cerevisiae deletion strains, locus YMR231W, strain pep5, hits give low values 1.01 | S. cerevisiae deletion strains, locus YMR263W, strain SAP30, hits give low values 0.993 | S. cerevisiae deletion strains, locus YMR307W, strain GAS1, hits give low values 0.918 | S. cerevisiae deletion strains, locus YNL067W, strain RPL9B, hits give low values 1.01 | S. cerevisiae deletion strains, locus YNL071W, strain lat1, hits give low values 1 | S. cerevisiae deletion strains, locus YNL183C, strain NPR1, hits give low values 0.943 | S. cerevisiae deletion strains, locus YNL209W, strain ssb2, hits give low values 1.01 | S. cerevisiae deletion strains, locus YNL233W, strain BNI4, hits give low values 1.02 | S. cerevisiae deletion strains, locus YNL248C, strain rpa49, hits give low values 1.06 | S. cerevisiae deletion strains, locus YNL250W, strain rad50, hits give low values 1.01 | S. cerevisiae deletion strains, locus YNL271C, strain bni1, hits give low values 1 | S. cerevisiae deletion strains, locus YNL298W, strain CLA4, hits give low values 1 | S. cerevisiae deletion strains, locus YNL307C, strain MCK1, hits give low values 0.989 | S. cerevisiae deletion strains, locus YNL322C, strain KRE1 (second series), hits give low values 1.01 | S. cerevisiae deletion strains, locus YNL322C, strain KRE1, hits give low values 1 | S. cerevisiae deletion strains, locus YNR049C, strain mso1, hits give low values 1.01 | S. cerevisiae deletion strains, locus YNR052C, strain pop2, hits give low values 0.981 | S. cerevisiae deletion strains, locus YOL006C, strain TOP1, hits give low values 1.01 | S. cerevisiae deletion strains, locus YOL012C, strain htz1 0.906 | S. cerevisiae deletion strains, locus YOL147C, strain pex11, hits give low values 0.988 | S. cerevisiae deletion strains, locus YOR001W, strain rrp6, hits give low values 0.976 | S. cerevisiae deletion strains, locus YOR061W, strain CKA2, hits give low values 0.997 | S. cerevisiae deletion strains, locus YOR069W, strain VPS5, hits give low values 1 | S. cerevisiae deletion strains, locus YOR070C, strain gyp1, hits give low values 1.01 | S. cerevisiae deletion strains, locus YOR080W, strain dia2, hits give low values 0.996 | S. cerevisiae deletion strains, locus YOR083W, strain WHI5, hits give low values 0.98 | S. cerevisiae deletion strains, locus YOR106W, strain vam3, hits give low values 1.03 | S. cerevisiae deletion strains, locus YOR136W, strain idh2, hits give low values 1.01 | S. cerevisiae deletion strains, locus YOR144C, strain elg1, hits give low values 0.979 | S. cerevisiae deletion strains, locus YOR184W, strain ser1, hits give low values 1.02 | S. cerevisiae deletion strains, locus YOR231W, strain MKK1, hits give low values 0.998 | S. cerevisiae deletion strains, locus YOR265W, strain rbl2, hits give low values 1.01 | S. cerevisiae deletion strains, locus YOR270C, strain vph1, hits give low values 0.896 | S. cerevisiae deletion strains, locus YOR290C, strain snf2, hits give low values 1.02 | S. cerevisiae deletion strains, locus YOR316C, strain cot1, hits give low values 0.987 | S. cerevisiae deletion strains, locus YPL051W, strain arl3, hits give low values 1.02 | S. cerevisiae deletion strains, locus YPL078C, strain atp4, hits give low values 1.01 | S. cerevisiae deletion strains, locus YPL106C, strain sse1, hits give low values 1.05 | S. cerevisiae deletion strains, locus YPL240C, strain hsp82, hits give low values 0.997 | S. cerevisiae deletion strains, locus YPL241C, strain CIN2, hits give low values 0.992 | S. cerevisiae deletion strains, locus YPL256C, strain CLN2, hits give low values 0.997 | S. cerevisiae deletion strains, locus YPR119W, strain clb2, hits give low values 0.981 | S. cerevisiae deletion strains, locus YPR141C, strain kar3, hits give low values 1.01 | S. cerevisiae deletion strains, locus YPR163C, strain tif3, hits give low values 0.984 | S. cerevisiae deletion strains, locus YPR167C, strain met16, hits give low values 1 | S. cerevisiae deletion strains, strain wtn01, hits give low values 1.01 | S. cerevisiae strains, strain wild type, hits give low values 1
